Laboratory results as given in paper PMC12136788.
The full ranking holds about 5,800 sequences; the median of “enrichment r” is about 0.68, and the highest 2% start at about 11. A selection follows.

B1: ENSG00000187498:stop:overlap|stop_codon|ENSG00000187498|stop_codon|NA|stop_codon (ssRNA)
RNA: GGGAGUUCUACAGUCCGACGAUCAGGUGAACCGGGACCUCCUGGAUUGCCAGGCUCCGUGGGGUCUCCAGGAGUUCCAGGAAUAGGCCCCCCUGGAGCUAGGGGUCCCCCUGGAGGACAGGGACCACCGGGGUUGUCAGGCCCCAACAGAGGAUUGAGCAUCA
B2: chr10:71816642:71816777:-|3pUTR|ENSG00000197746|msi1_unk|total|mutant (ssRNA)
RNA: GGGAGUUCUACAGUCCGACGAUCUUGUUUGGGGUUCUGUGGGUUUGGGUGGGAAGAGGGCCAUCUGCCUGAAUGUAACCUGCCCGCUCUCCGAAGGCCCUGCGGGCCUGGCUUGUGUGAGCGUGUGGACAGUGGUGGCCGCGCCAACAGAGGAUUGAGCAUCA
B3: chr20:35276351:35277713:-|three_prime_utr|ENSG00000126005|control|control|control (ssRNA)
RNA: GGGAGUUCUACAGUCCGACGAUCCUCCUCUCCCCACGUCCCUGCGUCUCUUACACCCCCUCCCACCCGAGGCUCCCCAGAGAUAGCAGAGAAUUCGAAGAGGUCGCCGGGGACUGGAAAGAAGUCCCGGCAGGGCCGCCUUCGCAACAGAGGAUUGAGCAUCA
B4: chr2:42328916:42329027:+|CDS|ENSG00000143924|unk|FALSE|unique (ssRNA)
RNA: GGGAGUUCUACAGUCCGACGAUCAGAAGGAUCUGAUGGGACAGAUAUCAAUGCACUGGUGCGAUCCCACAAUAGAAAGGUGAUAGCUGUUGCCGAUGACUUUUGUAAAGUCCAUCUGUUUCAGUAUCCCUGCUCCAAAGCAAACAACAGAGGAUUGAGCAUCA
B5: chr1:28742582:28742694:+|CDS|ENSG00000198492|unk|FALSE|bound_elsewhere (ssRNA)
RNA: GGGAGUUCUACAGUCCGACGAUCAGCAACGGAGAGCCCCACUUCCUACCAGAUGCAAUGUUUGGGCAACCAGGAGCCCUAGGUAGCACUCCAUUUCUUGGUCAGCAUGGUUUUAAUUUCUUUCCCAGUGGGAUUGACUUCUCACAACAGAGGAUUGAGCAUCA
B6: chr1:235182574:235182675:-|CDS|ENSG00000054267|unk|FALSE|unique (ssRNA)
RNA: GGGAGUUCUACAGUCCGACGAUCUUUGACCAACAACAGAAAUGAUCUUAUUUCAAAGGAGGAACAGAACAGUUCAUCUUUGCUAGAAGAAAACAAAGUUCAUGCAGAUUUGGUAAUAUCCAAACCAGUGUCAAAAUCUCCAGACAACAGAGGAUUGAGCAUCA
B7: chr14:81473690:81473791:-|3pUTR|ENSG00000071537|msi1|total|mutant (ssRNA)
RNA: GGGAGUUCUACAGUCCGACGAUCCAGUGUUUUGGAAGUAUGCAUGCAGGCCUAUAAAUGAAAAACACAAUUCUUUAUGUGUACCGCAUGUGUAUUAAUGUCUAACUACAUACGCAAAAACUUCCUUUACAGAGGUUCGGACUACAACAGAGGAUUGAGCAUCA
B8: chr3:124966548:124966651:-|3pUTR|ENSG00000173706|unk|FALSE|bound_elsewhere (ssRNA)
RNA: GGGAGUUCUACAGUCCGACGAUCAGGAAGAAUGCAAAGUUCAGUAUUUCAAUACUUUGUAUUUUACUUGAAAUUACCCUUAGUAGCAUCUUUUUUUUCCUGUCUGAAAGCUUUUGUGUGGAUGAGAAGGGACAUUUCAUUUCCCAACAGAGGAUUGAGCAUCA
B9: chr1:225419324:225419425:-|CDS|ENSG00000143815|msi1|FALSE|unique (ssRNA)
RNA: GGGAGUUCUACAGUCCGACGAUCUUACAUAGCAACACAGUAUAGCCUUCGUCCAAGAAGAGAAGAAGUCAAAUUAAAAGAAAUAGAUUCUAAGGAAGAAAAAUACGUUGCAAAAGAACUGGCAGUGAGAACCUUUGAAGUGACCAACAGAGGAUUGAGCAUCA
B10: chr16:18841627:18841728:-|CDS|ENSG00000157106|msi1|FALSE|bound_elsewhere (ssRNA)
RNA: GGGAGUUCUACAGUCCGACGAUCUACAAUUAAUCGCCAAGAAACACCCCGGUUCCAUGCUCGACACUAUUCUGUAACACCACUAGGAACAAGAUCAGGACUAAUCCAGUGGGUAGAUGGAGCCACACCCUUAUUUGGUCUUUACAACAGAGGAUUGAGCAUCA
B11: chr15:65058426:65058617:-|CDS|ENSG00000103710|control|control|control (ssRNA)
RNA: GGGAGUUCUACAGUCCGACGAUCCUGAACUGGGCCCAUGCCUUCCUGGUGGUGUACAGCGUCGACAGCCGCCAGAGCUUUGAUAGCAGCAGCAGCUACCUGGAGCUGCUUGCCUUGCACGCGAAGGAGACACAGCGCAGCAUCCAACAGAGGAUUGAGCAUCA
B12: chr8:28970260:28970371:+|CDS|ENSG00000147421|unk|total|mutant (ssRNA)
RNA: GGGAGUUCUACAGUCCGACGAUCUCUUCCUCUACAGCUACAGCUUCCACACAGACGCAGCAUUCGGGAAUGUCCCCGUCACCCCGCAACAGUUAUGAUACUUCCCCACAGCCUUGCACUACCAAUCAAAAUGGGAGGGAGAAUCAACAGAGGAUUGAGCAUCA
B13: chr1:13148904:13149928:-|three_prime_utr|ENSG00000280267|control|control|control (ssRNA)
RNA: GGGAGUUCUACAGUCCGACGAUCCCUGGACCUGAGUGGCAUCAGACUGACCAAUUACAGUCUUGUGCCUCUCCAAAUUCUCCUAGAAAAAGUUGCAGCCACCCUUGAGUACCUGGAUUUAGAUGACUGUGGCAUCAUAGACUCCAACAGAGGAUUGAGCAUCA
B14: chr14:63372511:63372612:-|3pUTR|ENSG00000154001|unk|total|mutant (ssRNA)
RNA: GGGAGUUCUACAGUCCGACGAUCUGGGGAUGAGGGUGGGAUGGGAAAGGGAUGUAUGGAUGUUAUUGGCAUUUUUAAGUGUUCCGAGUUUUUUGGGGUUUGGGGUGGUUUUUUUUCCUUGUUUUCCUUUUUUCCUUUUAAUUGCAACAGAGGAUUGAGCAUCA

molecular target: T1, UNK ZnF1-6 (called full-length) (human, UniProt Q9C0B0 30-357); assay: nsRBNS (natural sequence RNA bind-n-seq); RBNS binding buffer (assumed for nsRBNS): 25 mM Tris pH 7.5, 150 mM KCl, 3 mM MgCl2, 0.01% Triton X-100, 500 ug/ml BSA, 20 U/ml SUPERase-In, 4 C; UNK is unkempt and MSI1 is Musashi-1; names of the RNAs are library labels; protein concentration not given here; high values mean tight binding
T1 sequence: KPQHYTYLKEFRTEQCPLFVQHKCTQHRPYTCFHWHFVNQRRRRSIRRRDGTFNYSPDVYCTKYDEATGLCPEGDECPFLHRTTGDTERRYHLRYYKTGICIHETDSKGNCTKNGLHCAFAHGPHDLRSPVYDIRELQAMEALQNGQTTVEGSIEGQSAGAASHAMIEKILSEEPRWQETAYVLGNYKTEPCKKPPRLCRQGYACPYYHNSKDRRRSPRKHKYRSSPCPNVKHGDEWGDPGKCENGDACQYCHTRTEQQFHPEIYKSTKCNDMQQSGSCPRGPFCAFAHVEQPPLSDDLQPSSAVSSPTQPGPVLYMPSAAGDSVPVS

Going from B1 to B2, the binding signal rises from 0.745 enrichment R to 0.901 enrichment R.

Going from B3 to B4, the binding signal falls from 0.869 enrichment R to 0.424 enrichment R.

First: B5
Second: B6
The binding signal of the first is higher: 0.665 enrichment R for the first, 0.258 enrichment R for the second.

Compared with B7, B8 is higher in binding signal: 0.563 enrichment R for the first, 1.1 enrichment R for the second.

First: B9
Second: B10
The binding signal of the first is lower: 0.538 enrichment R for the first, 0.869 enrichment R for the second.

Compared with B11, B12 is higher in binding signal: 0.597 enrichment R for the first, 0.625 enrichment R for the second.

First: B13
Second: B14
The binding signal of the first is lower: 0.577 enrichment R for the first, 1.7 enrichment R for the second.
